12-LOX inh – blocks human arachidonate 12S-lipoxygenase; P18054; purified 12hLO, xylenol orange hydroperoxide absorbance; Potency, µM (highest dose often 108 µM), for inactives: at the top dose activity change, negative = inhibition, actives largely listed as inhibitors; hit rate 1.1% among 580,000; AID 1671190; further: potency means the concentration at half of the fitted maximal effect; on the % scale 0 is the no-effect control and ±100 the full control effect
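Hydroperoxide product was detected by ferrous iron/xylenol orange as the 573 to 405 nm absorbance ratio. Arachidonic acid at 40 uM (final) was turned over for 30 min at room temperature by 150 nM human 12hLO, pH 7.0 Hepes buffer, after 15 min compound preincubation.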
Vif-APOBEC3G blk – Vif-A3G binding inhibition. Q9HC16. HeLa A3G-eYFP + Vif (tagged APOBEC3G with the HIV-1 protein that degrades it), YFP fluorescence, overnight. Potency, µM (highest dose often 46.1 µM), for inactives: top-dose activity, negative = active, actives largely listed as inhibitors. hit rate 0.076% among 410,000. AID 602310; further: potency means the concentration at half of the fitted maximal effect; on the % scale 0 is the no-effect control and ±100 the full control effect; nearly all actives have a fitted effect of over 60% in size
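HeLa cells stably expressing Vif and C-terminally eYFP-tagged A3G, seeded overnight at 37 deg C, then exposed to compound by pintool overnight at 37 deg C. Rise in yellow fluorescence (Ex 488/Em 500-530, Acumen) marks blocked Vif-driven A3G degradation.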
ASM inhibitor – inhibitors of human secretory acid sphingomyelinase. P17405. placental ASM, HMU-PC fluorogenic substrate, 60 min. Potency, µM (doses to about 57.5 µM), inactives show at the top dose activity change, negative = inhibition, most hits filed as inhibitors. hit rate 0.006% among 340,000; further: potency means the concentration at half of the fitted maximal effect
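Human placenta-derived ASM enzyme was preincubated with compound for 10 minutes at room temperature, then given fluorogenic substrate HMU-PC0 (9 uM final) for 60 minutes at 37 °C; a pH 10 stop preceded fluorescence reading at Ex 386/Em 447 nm.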
PTAP TSG101 blk – blocks PTAP/TSG101 interaction to inhibit HIV-1 budding; Q99816; Fluorescence polarization, FITC-PTAP peptide / Tsg101 binding; Potency, µM (series often up to 115 µM), for inactives: at the highest dose activity change, negative = inhibition, actives largely listed as inhibitors; 340,000 tested, under 10 active; active means well fitted inhibition curve with a large enough effect in the main read-out, with a control signal flat, not every such curve was filed as active; inconclusive means small, poorly fitted or top-dose-only effect, or effect the other way, or a change in a side signal; inactive means no such curve, though single readings can be large or run the other way; further: potency means the concentration at half of the fitted maximal effect; % of control where 0% means no effect
Target sequence (Q99816 whole entry, looked up): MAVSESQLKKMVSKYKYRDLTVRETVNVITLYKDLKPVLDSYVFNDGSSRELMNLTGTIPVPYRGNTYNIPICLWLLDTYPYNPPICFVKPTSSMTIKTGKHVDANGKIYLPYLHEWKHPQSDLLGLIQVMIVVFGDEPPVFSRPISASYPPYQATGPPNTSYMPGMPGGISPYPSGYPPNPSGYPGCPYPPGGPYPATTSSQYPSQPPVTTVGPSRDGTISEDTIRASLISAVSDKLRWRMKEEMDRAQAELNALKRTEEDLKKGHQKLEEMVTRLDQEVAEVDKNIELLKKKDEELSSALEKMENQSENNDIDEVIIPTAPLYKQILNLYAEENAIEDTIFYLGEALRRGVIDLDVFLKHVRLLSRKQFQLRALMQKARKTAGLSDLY
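Fluorescence anisotropy tracks displacement of a FITC-tagged PTAP peptide (50 nM) from the Tsg101 binding domain (10 uM), following a 20 min room-temperature incubation at pH 7.5.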
Akt phos inh – inhibitors of Akt phosphorylation; activity change, % for hits at 50 µM; Neuro2A IGF-stimulated pAkt S473 HTRF, 20 min; hits give low values; hit rate 0.32% among 360,000; in the data active means activity change below about -80%; inconclusive means mostly about -51% to -80%; further: on the % scale 0 is the no-effect control and ±100 the full control effect
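Neuro2A cells in DMEM with 0.5% FBS, overnight at 37 deg C, given compound at single 50 µM final, then IGF (6 nM final) for 20 min at 37 deg C. Lysed; phospho-Akt Ser473 by HTRF after 24 h, 665/615 ratio.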
Vif-APOBEC3F blk – inhibitors of Vif-A3F interaction | HeLa A3F-eYFP + Vif (tagged APOBEC3F with the HIV-1 protein that degrades it), YFP fluorescence increase | Potency, µM (series often up to 46.1 µM), without a hit: at the highest dose activity, negative = active | hit rate 0.2% among 390,000; further: potency means the concentration at half of the fitted maximal effect; % of control where 0% means no effect; nearly all actives have a fitted effect of over 65% in size
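HeLa cells stably expressing Vif plus C-terminally eYFP-tagged A3F were seeded, incubated overnight at 37 deg C, dosed with compound, incubated overnight again at 37 deg C. Yellow fluorescence (Ex 488/Em 500-530) reported blocked Vif-mediated A3F-eYFP degradation.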
Active calls of the source: *; i = inactive; u = inconclusive; x = not tested or not shown; [ ] = remark or other dose. Shown are actives, neighbours in structure and some others; about 1.4% of the full set was active somewhere. Unless noted, the call rests on the fitted dose curve; in most records, active means well fitted curve in the direction sought with a large enough effect; inconclusive means small, poorly fitted or top-dose-only effect, or another doubt; inactive means no such curve, though single readings can be large; an effect the other way counts as inactive or inconclusive.

SMILES | 12-LOX inh | Vif-APOBEC3G blk | ASM inhibitor | PTAP TSG101 blk | Akt phos inh | Vif-APOBEC3F blk
CN1C2CCC1/C(=C\c1ccc(F)cc1)C(=O)/C2=C/c1ccc(F)cc1 | -13% | -21% | 0% | -1% | i | u
Cc1cc(C)n(Cc2ccc(C(=O)Nc3ccc(Br)cc3C)o2)n1 | 35µM* | -4% | -5% | -2% | i | 0%
CCc1cc(C(c2ccc(OC)c(OC)c2)N2CCOCC2)c(NC(=O)c2ccccc2)s1 (stereo not drawn) | -34% | -22% | -2% | -1% | i | -2%
CC(C)(C)C(=O)NC(=S)Nc1ccc(S(=O)(=O)Nc2nccs2)cc1 | 45µM* | -7% | -4% | -1% | i | 19%
COc1ccc2c(C)c(CCC(=O)Nc3ccccc3)c(=O)oc2c1 | 3% | x | x | x | x | x
COc1cc(C(=O)Nc2cccc3cccnc23)cc(OC)c1C | -18% | x | x | x | x | x
O=C(Nc1ccc(C(F)(F)F)cc1)C1CCCC1 | 10% | x | x | x | x | x
O=C(CSc1ccc2c(c1)OCCCO2)Nc1ccccc1 | -13% | x | x | x | x | x
COCCNC(=S)NN=C1CCCCC1 | -5% | u | -4% | -2% | i | -7%
Clc1ccc(CNCc2ccccc2Cn2cncn2)c(Cl)c1 | 45µM* | x | x | x | x | x
O=C(c1ccc(F)cc1)N1CCN(Cc2ccccc2)CC1 | 69% | 0% | 12% | 0% | i | 7%
CC1CCC(NC(=O)c2cc3ccccc3c(Cl)n2)CC1 (stereo not drawn) | 40µM* | x | x | x | x | x
Cc1ccc(F)c(Nc2ncnc3c2oc2ccccc23)c1 | 4.5µM* | x | x | x | x | x
CCCCCn1c(=O)[nH]c2cc(C(=O)Nc3cc(OC)cc(OC)c3)ccc2c1=O | -36% | -1% | x | x | x | 28µM*
CC(C)C(=O)Nc1nonc1-c1ccc(Br)cc1 | 3% | x | x | x | x | x
Cc1cccc(NC(=O)c2ccc(-n3cccn3)c([N+](=O)[O-])c2)c1 | 0% | 5% | -2% | 0% | -116%* | -2%
O=C(c1cccc2ccccc12)N1CCN(Cc2c[nH]c3ccccc23)CC1 | 1µM* | x | x | x | x | x
COc1ccc(C(=S)NCS(=O)(=O)c2ccc(C)cc2)cc1 | 16µM* | -2% | -14% | -2% | i | 0%
CCN(CC)c1ccc(NC(=S)NC(=O)c2cccs2)cc1 | 18µM* | -1% | -10% | -2% | i | 0%
Cc1ccccc1CN1CCC2(CC1)OC(=O)N(Cc1ccc(O)cc1)C2(C)c1ccccc1 (stereo not drawn) | -2% | x | x | x | x | x
O=C(O)CCCNc1cc(N2CCN(C(=O)c3ccco3)CC2)c2noc3c2c1C(=O)c1ccccc1-3 | 19% | 22µM* | -15% | u | i | u
Cc1[nH]c2c(ccc3ccccc32)c1C | 16µM* | x | x | x | x | x
COCCn1c(COc2ccc(C(C)(C)c3ccccc3)cc2)n[nH]c1=S | 16µM* | x | x | x | x | x
Cc1ccc(-n2[nH]c(CSc3nnnn3-c3ccccc3)cc2=O)cc1 | 50µM* | x | x | x | x | x
CCOCCCNC(=O)/C(C#N)=C/c1ccc([N+](=O)[O-])o1 | -23% | u | 345% | -2% | i | 13µM*
SMILES | 12-LOX inh | Vif-APOBEC3G blk | ASM inhibitor | PTAP TSG101 blk | Akt phos inh | Vif-APOBEC3F blk
COc1cccc(C2=CC(c3ccc(N(C)C)cc3)n3nnnc3N2)c1 (stereo not drawn) | -22% | u | 46% | -1% | i | 32µM*
C=CCN(CC=C)S(=O)(=O)c1ccc(NC(=S)NC(=O)c2ccco2)cc1 | u | 0% | -4% | -2% | i | 0%
Cc1cc(C)n(C(=O)CCC2COc3ccccc3O2)n1 (stereo not drawn) | -22% | 1% | 1% | -4% | i | 2%
O=C(NC(=S)Nc1ccc2c(c1)OCCO2)c1ccc(F)cc1Cl | -12% | 2% | 9% | 5% | i | -14%
Cc1ccnc(NC(=S)NC(=O)/C=C/c2ccco2)c1 | -23% | 7.9µM* | -5% | 0% | i | -6%
CCOc1cc([N+](=O)[O-])cc2c1C(=O)Nc1ccccc1O2 | -21% | u | 0% | u | i | 22µM*
O=C(Nc1ccc2ccccc2n1)c1ccccc1Cl | 13% | -13% | -1% | -5% | i | 11%
CN1CCN(Cc2nc3ccccc3c(=O)n2Cc2nc(-c3ccc([N+](=O)[O-])cc3)cs2)CC1 | 45µM* | -29% | -4% | -9% | i | -21%
COc1cc(C(=O)Nc2ccc3oc(-c4ccc5ccccc5c4)nc3c2)cc(OC)c1OC | 7% | x | x | x | x | x
CN1CCc2nc3sc(C(=O)c4ccc(Cl)cc4)c(N)c3cc2C1 | 35µM* | x | x | x | x | x
NS(=O)(=O)c1ccc(-c2ccc(C=C3C(=O)c4ccccc4C3=O)o2)cc1 | 4% | 0% | 3% | -1% | i | 0%
Cc1ccc(C(=O)N2CCC3(CC2)NC(=O)N(c2ccccc2Cl)N3)c(C)c1 | 2.2µM* | x | x | x | x | x
Cc1ccc(CNC(=O)CN2C(=O)c3ccccc3S2(=O)=O)cc1 | -18% | 2% | 3% | -6% | i | -20%
Cc1ccsc1C(=O)OCC(=O)NC(=O)NC1CCCCC1 | -3% | x | x | x | x | x
Cc1c(C(=O)Nc2ccc3oc(-c4cncc(Br)c4)nc3c2)cccc1[N+](=O)[O-] | -16% | x | x | x | x | x
CCOC(=O)c1cc(-c2ccccc2)sc1NC(=O)c1ccc(OC)c(OC)c1 | 11µM* | -5% | 52% | -1% | i | 0%
CCN(CC)c1ccc(/C=N/NS(=O)(=O)c2ccc(C)c([N+](=O)[O-])c2)cc1 | u | -1% | -7% | 0% | i | -7%
S=C(NCc1ccco1)NCc1ccco1 | 32µM* | -1% | 2% | 1% | i | 10%
CC(=O)N1CCN(C(=O)c2cc(C3CC3)nc3ccccc23)CC1 | 19% | x | x | x | x | x
COc1ccc(NC(=O)CSC2=C(C#N)C(c3ccco3)C3=C(CCCC3=O)N2)c(OC)c1 (stereo not drawn) | 18µM* | -4% | 13% | -12% | i | -4%

From PubChem BioAssay
